# Source: the supplement of paper PMC4466140
# Experiments:
# Assay in all cases: SPOT peptide array binding signal intensity (averaged, normalized) (arbitrary units (background-subtracted, floor 0; scale differs between SH3 domains)); higher = stronger binding of the SH3 domain to the peptide
# AgAbp1 = biological target: AgAbp1
# Summary of the method: (§1)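 Cellulose membranes carried synthetic 15-mer peptides with cysteines swapped for serines. These were incubated overnight at 4°C with 10 μg/ml of GST-fused SH3 domains from four yeast species in TBS-based blocking buffer. Binding signal, detected with anti-GST antibody and quantified in Genespotter, is the normalized, background-subtracted spot intensity averaged over replicates, in arbitrary units specific to each domain.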
# AgBbc1 = biological target: AgBbc1
# Summary of the method: as §1
# AgBem1-D1 = biological target: AgBem1-D1
# Summary of the method: as §1
# AgBzz1-D1 = biological target: AgBzz1-D1
# Summary of the method: as §1
# AgBzz1-D2 = biological target: AgBzz1-D2
# Summary of the method: as §1
# AgCyk3 = biological target: AgCyk3
# Summary of the method: as §1
# AgFus1 = biological target: AgFus1
# Summary of the method: as §1
# AgHof1 = biological target: AgHof1
# Summary of the method: as §1
# AgHse1 = biological target: AgHse1
# Summary of the method: as §1
# AgLsb1 = biological target: AgLsb1
# Summary of the method: as §1
# AgLsb4 = biological target: AgLsb4
# Summary of the method: as §1
# AgMyo5 = biological target: AgMyo5
# Summary of the method: as §1
# AgNbp2 = biological target: AgNbp2
# Summary of the method: as §1
# AgRvs167 = biological target: AgRvs167
# Summary of the method: as §1
# AgSho1 = biological target: AgSho1
# Summary of the method: as §1
# AgSla1-D1-D2 = biological target: AgSla1-D1-D2
# Summary of the method: as §1
# AgSla1-D3 = biological target: AgSla1-D3
# Summary of the method: as §1
# CaAbp1-D1 = biological target: CaAbp1-D1
# Summary of the method: as §1
# CaAbp1-D2 = biological target: CaAbp1-D2
# Summary of the method: as §1
# CaBbc1 = biological target: CaBbc1
# Summary of the method: as §1
# CaBem1-D1 = biological target: CaBem1-D1
# Summary of the method: as §1
# CaBzz1-D1 = biological target: CaBzz1-D1
# Summary of the method: as §1
# CaBzz1-D2 = biological target: CaBzz1-D2
# Summary of the method: as §1
# CaCyk3 = biological target: CaCyk3
# Summary of the method: as §1
# CaFus1 = biological target: CaFus1
# Summary of the method: as §1
# CaHof1 = biological target: CaHof1
# Summary of the method: as §1
# CaHse1 = biological target: CaHse1
# Summary of the method: as §1
# CaLsb1 = biological target: CaLsb1
# Summary of the method: as §1
# CaLsb4 = biological target: CaLsb4
# Summary of the method: as §1
# CaMyo5 = biological target: CaMyo5
# Summary of the method: as §1
# CaNbp2 = biological target: CaNbp2
# Summary of the method: as §1
# CaRvs167 = biological target: CaRvs167
# Summary of the method: as §1
# CaRvs167-3 = biological target: CaRvs167-3
# Summary of the method: as §1
# CaSho1 = biological target: CaSho1
# Summary of the method: as §1
# CaSla1-D1-D2 = biological target: CaSla1-D1-D2
# Summary of the method: as §1
# CaSla1-D3 = biological target: CaSla1-D3
# Summary of the method: as §1
# ScAbp1 = biological target: ScAbp1
# Summary of the method: as §1
binder,measurement,setting,value
DGNEEKPLLPTRPNK,SPOT peptide array binding signal intensity,AgAbp1,≤ 0
same,SPOT peptide array binding signal intensity,AgBbc1,977
same,SPOT peptide array binding signal intensity,AgBem1-D1,≤ 0
same,SPOT peptide array binding signal intensity,AgBzz1-D1,9.5
same,SPOT peptide array binding signal intensity,AgBzz1-D2,17.5
same,SPOT peptide array binding signal intensity,AgCyk3,≤ 0
same,SPOT peptide array binding signal intensity,AgFus1,≤ 0
same,SPOT peptide array binding signal intensity,AgHof1,23.8
same,SPOT peptide array binding signal intensity,AgHse1,≤ 0
same,SPOT peptide array binding signal intensity,AgLsb1,47.2
same,SPOT peptide array binding signal intensity,AgLsb4,1730
same,SPOT peptide array binding signal intensity,AgMyo5,0.25
same,SPOT peptide array binding signal intensity,AgNbp2,≤ 0
same,SPOT peptide array binding signal intensity,AgRvs167,43.8
same,SPOT peptide array binding signal intensity,AgSho1,≤ 0
same,SPOT peptide array binding signal intensity,AgSla1-D1-D2,≤ 0
same,SPOT peptide array binding signal intensity,AgSla1-D3,≤ 0
same,SPOT peptide array binding signal intensity,CaAbp1-D1,≤ 0
same,SPOT peptide array binding signal intensity,CaAbp1-D2,≤ 0
same,SPOT peptide array binding signal intensity,CaBbc1,844
same,SPOT peptide array binding signal intensity,CaBem1-D1,≤ 0
same,SPOT peptide array binding signal intensity,CaBzz1-D1,18
same,SPOT peptide array binding signal intensity,CaBzz1-D2,1.75
same,SPOT peptide array binding signal intensity,CaCyk3,7
same,SPOT peptide array binding signal intensity,CaFus1,≤ 0
same,SPOT peptide array binding signal intensity,CaHof1,0.5
same,SPOT peptide array binding signal intensity,CaHse1,6.38
same,SPOT peptide array binding signal intensity,CaLsb1,≤ 0
same,SPOT peptide array binding signal intensity,CaLsb4,3160
same,SPOT peptide array binding signal intensity,CaMyo5,≤ 0
same,SPOT peptide array binding signal intensity,CaNbp2,4.5
same,SPOT peptide array binding signal intensity,CaRvs167,382
same,SPOT peptide array binding signal intensity,CaRvs167-3,22
same,SPOT peptide array binding signal intensity,CaSho1,1.5
same,SPOT peptide array binding signal intensity,CaSla1-D1-D2,≤ 0
same,SPOT peptide array binding signal intensity,CaSla1-D3,≤ 0
same,SPOT peptide array binding signal intensity,ScAbp1,≤ 0
